According to PubChem BioAssay AID488838 (National Center for Advancing Translational Sciences (NCATS), 2010):
Inconclusive results are not listed. A number with no mark means an inactive call. The source made the active and inactive calls. Calls follow the shape of the dose curve; as a rule, active = well fitted inhibition curve with a large enough effect; inconclusive = small, poorly fitted or top-dose-only effect; inactive = flat fitted curve, though single readings scatter.

Target: Luciferin 4-monooxygenase (Photinus pyralis) (UniProt P08659)
Assay: Counterscreen Assay for Enhancers of SMN2 Splice Variant Expression: Interaction with Luciferase Reporter for Further Probe SAR
Details: purified firefly luciferase, luminescence, 5 min; series mostly up to 57.5 µM; activity change, negative = inhibition: at the top concentration
Description: NIH Chemical Genomics Center [NCGC] NIH Molecular Libraries Probe Production centers Network [MLPCN] MLPCN Grant: R03 MH084179-01 Assay Submitter (PI): Elliot Androphy NCGC Assay Overview: Spinal muscular atrophy (SMA) is caused by insufficient levels of the survival motor neuron protein SMN. The SMN locus on chromosome 5q13 contains two inverted copies of SMN called SMN1 and SMN2 which are 99% identical at the amino acid level. SMN1 is a fully functional protein and SMN2 skips exon 7 90% of the time. Skipping of exon 7 produces non-functional protein product. 10% of the SMN2 protein includes exon 7 and is fully functional. In the SMA disease state, mutations in the SMN1 locus are the cause of the disease state. Because only 10% of SMN2 is of the fully functional form, it is not sufficient to overcome the deficiency produced by the loss of the SMN1 product. A therapy that either increases the amount of SMN2 product made increases the inclusion of exon 7 has been proposed for the treatment of SMA. We have designed an assay to identify small molecules that can increase the amount of functional SMN2 product by appending a luciferase reporter gene after the native SMN2 gene, such that inclusion of exon 7 in the expressed product places the luciferase sequence in frame, thus generating functional luciferase enzyme. One potential source of false positives in the primary screening assay is stabilization of the reporter luciferase via direct binding. This assay attempts to identify such compounds by screening directly for luciferase activity in the absence of the cellular system.
NCGC Assay Protocol Summary: The primary screen utilizes a luciferase reporter gene assay, combining the promoter and splicing based cassettes in tandem with the major portion of the native SMN1 cDNA, and then transfected into HEK293 cells. Compounds that modulate luciferase signal presumably modulate expression of […]. In this assay, we utilize purified firefly luciferase in lieu of a cellular reporter to identify compounds interacting directly with luciferase in the primary screen. Sequence, Parameter, Value, Description (1) Reagent, 2.5 uL, Enzyme in buffer (note A) (2) Compound, 23 nL, From stock solutions (3) Time, 5 minutes, Room temp (4) Reagent#2.5 ul, Luciferase detection reagent (note B) (5) Detector, 1 sec integrate, Luminescent read on Viewlux (note C) Sigma enzyme (1 mg) considered to be MW 61,000 diluted in 357 ul assay buffer to 50 uM stock. A - Enzyme and buffer consists of 50 mM Tris-acetate pH 7.6, 10 mM Mg acetate 0.05% BSA, 0.01% Tween and 5 nM firefly luciferase B - Detection reagent = britelite plus diluted 1:10 in PBS C - Viewlux settings were 1 second integration medium sensitivity Keywords: Spinal muscular atrophy, SMA, SMN2, high throughput screening, MLSMR, MLPCN, NIH Roadmap, qHTS and NCGC

Chain of Luciferin 4-monooxygenase (Photinus pyralis) (P08659 whole entry, looked up, canonical isoform): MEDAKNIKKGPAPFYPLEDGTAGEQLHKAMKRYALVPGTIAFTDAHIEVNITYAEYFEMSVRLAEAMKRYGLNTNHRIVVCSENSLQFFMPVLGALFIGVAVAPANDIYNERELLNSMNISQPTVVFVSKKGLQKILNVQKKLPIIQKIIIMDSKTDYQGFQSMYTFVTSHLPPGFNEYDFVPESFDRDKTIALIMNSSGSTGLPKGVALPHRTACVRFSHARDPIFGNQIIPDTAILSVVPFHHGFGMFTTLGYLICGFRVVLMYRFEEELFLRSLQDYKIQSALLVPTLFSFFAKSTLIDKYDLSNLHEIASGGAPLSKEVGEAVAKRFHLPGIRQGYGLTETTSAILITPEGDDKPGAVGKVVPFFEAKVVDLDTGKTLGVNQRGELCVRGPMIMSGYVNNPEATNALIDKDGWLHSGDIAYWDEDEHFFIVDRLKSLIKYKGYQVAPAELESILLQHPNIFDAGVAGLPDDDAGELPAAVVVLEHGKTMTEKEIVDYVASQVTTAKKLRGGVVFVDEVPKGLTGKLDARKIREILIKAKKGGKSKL

| Compound | activity change, negative = inhibition | Potency |
| --- | --- | --- |
| NC(=O)C1CCN(c2nc(-c3ccccc3Cl)cs2)CC1 | -28.1% | – |
| NC(=O)C1CCN(c2nc(-c3ccc(OC(F)(F)F)cc3)cs2)CC1 | -19.4% | – |
| CN(C)c1cccc(-c2cc(N3CCC(C(N)=O)CC3)ncn2)c1 | -20% | – |
| N#Cc1ccccc1-c1csc(N2CCC(C(N)=O)CC2)n1 | -25.4% | – |
| COc1ccc(-c2csc(N3CCC(C(N)=O)CC3)n2)cc1OC | -25.8% | – |
| Nc1nc(N)c2c(OCC3CCN(Cc4ccccc4F)CC3)cccc2n1 | -16.4% | – |
| CC(=O)C1CCN(c2ncc(-c3cccc(N(C)C)c3)s2)CC1 | – | 5.05 µM (active) |
| CN(C)c1cccc(-c2cnc(N3CCC(C(N)=O)CC3)nc2)c1 | – | 11.3 µM (active) |
| CN(C)C(=O)C1CCN(c2nc(-c3ccc(Br)cc3)cs2)CC1 | – | 8 µM (active) |
| NC(=O)C1CCN(c2nc(-c3cccc(Br)c3)cs2)CC1 | – | 31.8 µM (active) |
| NC(=O)C1CCN(c2nnc(-c3ccc(Br)cc3)s2)CC1 | -22.2% | – |
| Brc1ccc(-c2csc(N3CCC(c4nn[nH]n4)CC3)n2)cc1 | – | 16 µM (active) |
| NC(=O)C1CCN(c2ncc(-c3ccc(Cl)cc3)s2)CC1 | – | 10.1 µM (active) |
| O=C(c1ccco1)N1CCN(c2nc(-c3ccc(Br)cc3)cs2)CC1 | -11.1% | – |
| CN(C)c1cccc(-c2cnc(N3CCC(C(N)=O)CC3)s2)c1 | – | 0.635 µM (active) |
| NC(=O)C1CCN(c2ncc(Br)cn2)CC1 | -12.9% | – |
| NC(=O)C1CCN(c2nc(-c3ccc4c(c3)OCO4)cs2)CC1 | – | 28.4 µM (active) |
| CCOc1ccc(-c2csc(N3CCC(C(N)=O)CC3)n2)cc1 | -29.5% | – |
| CC(=O)Nc1ccc(-c2csc(N3CCC(C(N)=O)CC3)n2)cc1 | -14% | – |
| CCOC(=O)C1CCN(c2nc(-c3ccc(Br)cc3)cs2)CC1 | -28.1% | – |

| Compound | activity change, negative = inhibition | Potency |
| --- | --- | --- |
| NC(=O)C1CCN(c2ncc(-c3ccc4c(c3)OCO4)s2)CC1 | – | 3.18 µM (active) |
| NC(=O)C1CCN(c2nc(-c3cccc(C(F)(F)F)c3)cs2)CC1 | -27.4% | – |
| NC(=O)C1CCN(c2ncc(-c3ccc(Br)cc3)s2)CC1 | – | 4.01 µM (active) |
| COc1cccc(-c2csc(N3CCC(C(N)=O)CC3)n2)c1 | – | 25.3 µM (active) |
| CC(=O)NC1CCN(c2nc(-c3ccc(Br)cc3)cs2)CC1 | -15.6% | – |
| O=C(C1CCN(c2nc(-c3ccc(Br)cc3)cs2)CC1)N1CCNCC1 | 9.84% | – |
| COc1ccccc1-c1csc(N2CCC(C(N)=O)CC2)n1 | -21.1% | – |
| CN(C)c1ccc(-c2csc(N3CCC(C(N)=O)CC3)n2)cc1 | -29% | – |
| CC(C)Oc1cccc(-c2cnc(N3CCC(C(N)=O)CC3)s2)c1 | – | 0.8 µM (active) |
| Cc1cnc(N2CCC(C(N)=O)CC2)nc1-c1cccc(N(C)C)c1 | -6.67% | – |
| N#Cc1ccc(-c2csc(N3CCC(C(N)=O)CC3)n2)cc1 | -17.5% | – |
| NC(=O)C1CCN(c2nc(-c3ccc4c(c3)OCCCO4)cs2)CC1 | – | 0.897 µM (active) |
| COc1cc(-c2csc(N3CCC(C(N)=O)CC3)n2)cc(OC)c1OC | -11.5% | – |
| O=C(c1ccccc1)N1CCN(c2nc(-c3ccc(Br)cc3)cs2)CC1 | -22.2% | – |
| CS(=O)(=O)N1CCN(c2nc(-c3ccc(Br)cc3)cs2)CC1 | -14.8% | – |
| NC(=O)C1CCN(c2ncc(-c3ccc4c(c3)OC(F)(F)O4)s2)CC1 | – | 16 µM (active) |
| NC(=O)C1CCN(c2nc(-c3ccc(C(F)(F)F)cc3)cs2)CC1 | – | 20.1 µM (active) |
| Cc1ccc(-c2cnc(N3CCC(C(N)=O)CC3)s2)cc1 | – | 5.05 µM (active) |
| NC(=O)C1CCN(c2ncc(-c3ccc4c(c3)OCCCO4)s2)CC1 | – | 2.84 µM (active) |
| NC(=O)C1CCN(c2ncc(-c3ccc4c(c3)OCCO4)s2)CC1 | – | 5.05 µM (active) |
